Common to all, as to experiment: NCI-60 one-dose screen, 48 h (100 = growth as untreated, 0 = no growth, -100 = all killed)
Common to all, as to settings: 10 µM unless noted

The test system of test [1] is MOLT-4 leukemia.
The test system of test [2] is SR leukemia.
Test [3] deals with OVCAR-8 ovarian.
Test [4] has as its system OVCAR-5 ovarian.
For test [5], the system named is SK-OV-3 ovarian.
Test [6] deals with IGROV1 ovarian.
In test [7] the test system is NCI/ADR-RES ovarian.
Test [8] has as its system T-47D breast.
The subject of test [9] is BT-549 breast.
The test system of test [10] is MDA-MB-435 melanoma.
The subject of test [11] is SW-620 colon.
Test [12] relates to MCF7 breast.
Test [13] has as its system HCT-116 colon.
In test [14] the test system is HCC-2998 colon.
Test [15] deals with KM12 colon.
The subject of test [16] is RPMI-8226 leukemia.
The test system of test [17] is OVCAR-4 ovarian.
The subject of test [18] is OVCAR-3 ovarian.
Test [19] relates to HS 578T breast.

Molecules are shown by their SMILES. Several values for one entry are separate records, joined by “and”; a condition that tells them apart may be missing. Equal entries are not always repeated. About 83,000 compounds went through this panel and 20% of them were active in at least one assay; those are over-represented in the sample as a whole.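 Assay: single dose, 48 h. Readout: percent growth (0 = no net growth; negative = cell death). Active: <10.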 A number with no mark means an inactive call. Activity calls are given as the source filed them.

This passage reports growth results from PubChem BioAssay (NCI).

As to `Nc1nc(=S)nc(N)[nH]1`, the growth is 90.4% in test [1]; 71.3% in [2]; 104% in [3]; 89.1% in [4]; 102% in [5]; 87.6% in test [6]. For the same compound, the growth in test [7] was 95.6%; in test [8], 94.5%; in test [9], 77.8%; in [10], 105%; in test [11], 101%; in test [12], 96.5%. Also, the values for the growth in test [13], in test [14] and in test [15] were 89.1%, 92.1% and 112%, respectively.
Regarding `COC[C@H]1OC(=O)c2coc3c2[C@@]1(C)C1=C(C3=O)[C@@H]2CCC(=O)[C@@]2(C)C[C@H]1OC(C)=O`, the growth in [1] is 42.2%; in test [2], 12.1%; in [16], 58.8%; in test [4], -41.3% (active); in test [17], 53.2%; in test [5] it was 39.9%. The growth is -28% (active) in [6]; 41.7% in test [18]; 52.5% in test [7]; -2.63% (active) in [8]; 26.3% in test [9]; 60.3% in test [10]. For the same compound, the growth in [11] was 53.4%; in [12] it was 21.5%; in test [13], 45.7%; in [15], 51.2%.
For `CN(N)/N=N/c1nc[nH]c1[N+](=O)[O-]`, in [12], the growth was 69.6% [100 µM] and 35% [100 µM].
Turning to `C[C@]12CCC(=O)C[C@@H]1CC[C@@H]1[C@@H]2CC[C@]2(C)[C@@H](OC(=O)N(CCCl)N=O)CC[C@@H]12`, the growth in test [1] was 13.3%; in [16] it was 17.4%; in test [3], 27.8%; in [4], 42.6%; in [17], 72.6%; in test [5], 16.1%. Further, the growth in test [6] is -29.7% (active); in test [19], 35.7%; in [7], 25%; in [8] it was 34%; in [9], 32.9%; in test [10], 25.9%. Moreover, the growth was 31.7% in [11], 47.7% in test [12], 25.9% in test [13] and 44.6% in test [14].
As for `O=C(O)c1cc([N+](=O)[O-])cc([N+](=O)[O-])c1`, the growth in test [2] was 120%; in [16], 101%; in test [3], 89.6%; in [4], 104%; in [17], 109%; in test [5] it was 94.9%. Besides, the growth in [6] is 132%; in [18] it was 102%; in test [19] it was 98.1%; in [7], 106%; in test [9] it was 94.3%; in test [10], 101%. Besides, the growth is 105% in test [11]; 93.8% in test [12]; 85.4% in test [13]; 107% in [14]; 103% in [15].
Consider `O=C1NC(=O)C(=C/C=C/c2ccccc2)C(=O)N1`, for which the growth in [1] is 4.09% (active); in test [16], -20.4% (active); in [3], -3.62% (active); in test [4] it was 37%; in test [17], 26.8%; in test [5], 62.9%. Besides, the growth was 7.61% (active) in test [6]; 39.4% in test [19]; -29.1% (active) in [7]; 32.2% in test [8]; 36.6% in test [9]; 3.9% (active) in test [10]. The growth in test [11] was -76.4% (active); in [12], 14.2%; in [13], -78.5% (active); in test [14], 62.1%; in test [15] it was -40.1% (active).
Turning to `[N-]=[N+]=CC(=O)CCC(=O)C=[N+]=[N-]`, the growth in test [1] is 87%; in test [16], 119%; in test [3] it was 98.9%; in test [4], 107%; in test [17], 108%; in test [5], 109%. Moreover, the growth in test [6] was 49.2%; in test [18] it was 103%; in test [7], 103%; in test [8], 106%; in [10], 113%; in test [11], 94.1%. Also, the growth was 99.9% in [12], 102% in [13], 109% in [14] and 121% in test [15].
Turning to `NNC(=S)N/N=C(\C(=O)Nc1cccc(O)c1)C1C(=O)NC(=S)NC1=O`, in test [12], the growth was 95.1% [100 µM] and 87.3% [100 µM].
For `CCCC[C@@H]1CCN2C[C@@H](O)[C@@H](O)[C@@H]2[C@H]1O`, the growth in [12] is 111% [100 µM] and 89.6% [100 µM].
Take `COc1ccc(O)c2c(=O)c3c(OC)cc4c(c3oc12)[C@@H]1C=CO[C@@H]1O4`: the growth in test [2] was -6.56% (active); in test [16] it was 63.5%; in test [3], 50.6%; in test [4], 55.2%; in test [17] it was 40.8%; in [5], 35.6%. In addition, the growth in [6] was 16.3%; in [18] it was 52%; in test [19], 114%; in test [7], 41.6%; in [8], 5.73% (active); in test [9] it was 17.8%. For the same compound, the growth in [10] is 37.3%; in test [11] it was 64.6%; in test [12], -0.498% (active); in [13], 52.2%; in test [14], -51.7% (active); in test [15], 12.5%.
Turning to `N#CC(C#N)=Cc1cccc(F)c1`, the growth in test [1] is 97.9%; in [16] it was 103%; in test [3], 107%; in test [4], 98.4%; in test [17] it was 110%; in [5], 105%. Besides, the growth in [6] is 112%; in test [18] it was 109%; in test [19] it was 101%; in test [7], 107%; in [8], 105%; in test [9], 111%. Moreover, the growth is 107% in test [10]; 109% in [11]; 101% in test [12]; 108% in test [13]; 110% in [14]; 108% in test [15].
